LmPK inh – qHTS Assay for Inhibitors of Leishmania Mexicana Pyruvate Kinase (LmPK). Potency, µM (titrated, usually from 57.5 µM), hits mostly inhibitors. purified LmPK, Kinase-Glo ATP luminescence, 1 h. 0.37% of 290,000 active. Q27686. AID 1721, 2009
Target sequence (Q27686 whole entry, looked up): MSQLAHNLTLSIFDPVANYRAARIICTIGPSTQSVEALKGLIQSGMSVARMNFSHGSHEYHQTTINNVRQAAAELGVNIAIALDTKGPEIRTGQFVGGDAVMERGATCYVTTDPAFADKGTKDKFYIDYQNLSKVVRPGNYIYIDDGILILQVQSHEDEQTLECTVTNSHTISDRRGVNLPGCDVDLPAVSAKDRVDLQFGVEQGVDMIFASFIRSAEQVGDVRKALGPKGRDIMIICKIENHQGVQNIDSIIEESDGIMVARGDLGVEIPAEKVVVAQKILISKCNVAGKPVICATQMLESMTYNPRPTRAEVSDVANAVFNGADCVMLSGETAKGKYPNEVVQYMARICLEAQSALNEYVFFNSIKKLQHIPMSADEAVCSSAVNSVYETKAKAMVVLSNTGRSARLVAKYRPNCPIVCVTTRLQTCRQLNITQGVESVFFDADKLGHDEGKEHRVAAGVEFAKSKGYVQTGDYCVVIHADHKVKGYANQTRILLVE
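Kinase-Glo luminescence read after 1 h RT reaction of 0.1 nM LmPK with 0.5 mM PEP and 0.1 mM ADP. Activity scaled between uninhibited and enzyme-free controls.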
RE007 growth inh – qHTS Assay for Inhibitors of the HIV-1 protein Vpr; Potency, µM (top dose mostly 92.2 µM), most hits filed as inhibitors; 0.21% of 360,000 active; AID 651644, 2012; S. pombe RE007 Vpr strain, BacTiter-Glo ATP luminescence, 24 h; active = well fitted falling curve with a large enough effect; inconclusive = small, poorly fitted or top-dose-only effect; inactive = no such curve, though single readings can be large or run the other way; note: nearly all actives have a fitted effect of over 50% in size
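Fission yeast RE007 carrying one integrated HIV-1 vpr copy, seeded at OD 0.01 in PMG+AL medium with 23 nL pinned compound. Grown 24 h at 30 degrees; viability read by BacTiter-Glo luminescence after 5 min.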
Tb PYK inh – qHTS of Trypanosoma Brucei Inhibitors | pyruvate kinase (Trypanosoma brucei), Q57TT1 | TbPYK enzyme, Kinase-Glo Plus ATP luminescence, 45 min | Potency, µM (titrated, usually from 76.8 µM), most hits filed as inhibitors | 0.12% of 410,000 active; note: nearly all actives have a fitted effect of over 50% in size
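Screened from lowest to highest concentration, compounds were pinned into TbPYK/substrate mixtures, and ADP (130 uM final) was added. Plates sat at room temperature for 45 min prior to Kinase-Glo Plus detection by luminescence.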
Cycloheximide cs – Cycloheximide Counterscreen for Small Molecule Inhibitors of Shiga Toxin; 12% of 300,000 active; max response, %; cell reporter, cycloheximide protein synthesis inhibition counterscreen; in the data active = max response mostly above about 13%, no sharp cut-off; inactive = mostly below about 14%; note: read at 38.3 µM for the half of the compounds with a filed dose
FBPA Giardia inh – qHTS Assay for Inhibitors of Fructose-1,6-bisphosphate Aldolase from Giardia Lamblia; Potency, µM (doses to about 59.6 µM), most hits filed as inhibitors; purified Giardia FBPA; AID 2451, 2010; A8B2U2; 0.71% of 290,000 active; note: nearly all actives have a fitted effect of over 55% in size
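40 nM FBPA preincubated 10 min at RT with compound (up to 57.5 uM final), then substrate plus GAPDH/TPI/NAD/arsenate coupling and diaphorase/resazurin added. Fluorescence read after 20 min at RT, 525/598 nm.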
Shiga inhibitor – A qHTS for Small Molecule Inhibitors of Shiga Toxin. Vero cells, Shiga toxin protein synthesis inhibition reporter. inhibition, % at 38.7 µM. 9.2% of 290,000 active; in the data active = inhibition mostly above about 28%, no sharp cut-off; inactive = mostly below about 43%
Numbers stand for hits; . = inactive; ? = inconclusive; / = no result given; + = active, no number; [ ] = dose if it differs, or a comment. This excerpt belongs to a sample that is enriched for hits. Unless noted, calls come from the whole dose curve; as a rule, active = well fitted curve in the direction sought with a large enough effect; inconclusive = small, poorly fitted or top-dose-only effect, or another doubt; inactive = no such curve, though single readings can be large; an effect the other way counts as inactive or inconclusive.

SMILES	LmPK inh	RE007 growth inh	Tb PYK inh	Cycloheximide cs	FBPA Giardia inh	Shiga inhibitor
CC(C)N1CCc2c(sc(NC(=S)NC(=O)c3ccccc3)c2C#N)C1	.	.	.	45	?	39
O=C(COc1ccc(Cl)cc1)N1CCCCCCC1	.	.	.	.	.	.
COc1ccccc1OCCC(=O)Nc1nc(C)cs1	.	.	.	15.1	.	.
O=C(Cc1ccc(Cl)cc1)Nc1ccc2oc(-c3ccccc3)nc2c1	/	/	.	/	/	/
O=[N+]([O-])c1cccc(-c2ccc3nnc(SCc4ccccn4)n3n2)c1	.	.	.	.	.	.
CC(=O)Nc1ccc2c(c1)nc1n2CCSC1	.	.	.	.	.	.
CCOC(=O)c1ccc(NC(=O)NC(C)C2CCCO2)cc1 (stereo unspecified)	.	.	.	12	.	.
COc1ccccc1-c1noc(COC(=O)c2ccc(Br)o2)n1	/	.	.	/	/	/
O=C(CSc1nccc(=O)[nH]1)Nc1ccc2c(c1)OCCO2	.	.	.	42	.	155
COc1ccc(-c2nc(SCC(=O)N3CCC(C)CC3)n[nH]2)cc1	/	/	.	/	/	/
CCOC(=O)C1=NN(c2ccc(Cl)cc2)C(=O)C1	.	.	.	57	.	121
C[C@@H]1C(=O)N(S(=O)(=O)c2ccc([N+](=O)[O-])cc2)[C@H]1c1ccccc1	/	/	/	.	?	.
Cc1ccc(N2CC(NC(=O)CCCc3ccccc3)CC2=O)cc1 (stereo unspecified)	/	/	.	/	/	/
Cc1nn(C(=O)c2ccccc2F)c(C)c1S(=O)(=O)N1CCOCC1	/	/	.	/	/	/
O=C(c1ccccc1)N1CC(COc2ccccc2)OC(c2cccnc2)O1 (stereo unspecified)	.	.	.	16.0	.	.
O=C(CNC(=O)c1ccccc1F)c1ccccc1	.	.	.	34	.	.
O=C(NCCCN1CCOCC1)c1cc(-c2ccccc2)nc2ccccc12	/	.	.	/	/	/
C/C(=N\Nc1ccc(Cl)c(C(=O)O)c1)c1cccc2ccccc12	.	.	.	12.1	.	.
O=C(COc1ncnc2cc(Cl)ccc12)c1ccccc1	.	.	.	44.6	.	97.9
c1ccc(CSc2nnc(-c3c[nH]c4ccccc34)o2)cc1	.	.	.	48	.	169
COc1ccccc1-n1cc(C(=O)NCC(=O)N2CCN(c3ccccc3)CC2)c2ccccc2c1=O	.	.	.	30	.	50
COc1ccccc1N1CCN(c2c(CN3CCCC3)c(=O)oc3ccccc23)CC1	/	/	.	/	/	/
CCCCC1=NN(C(=O)c2ccncc2)C(O)(C(F)(F)F)C1 (stereo unspecified)	.	.	.	.	.	.
Cc1ccc(NC2=CC(=O)c3sc(C)nc3C2=O)cc1	/	/	/	.	.	.
CCN(CC)Cc1ccc(NC(=O)c2sc3cc(Cl)ccc3c2Cl)cc1	.	28µM	.	.	.	.
SMILES	LmPK inh	RE007 growth inh	Tb PYK inh	Cycloheximide cs	FBPA Giardia inh	Shiga inhibitor
CON(C)C(=O)c1nnc2c3ccccc3n(S(=O)(=O)c3ccc(C)cc3)c2n1	/	/	/	/	.[12.9 µM]	/
COc1ccc(Cl)c(-c2cc(C(=O)NC(C)C)[nH]n2)c1	/	.	.	/	/	/
CCN(CC)c1ccc(-c2n[nH]c(=S)n2-c2ccccc2C)cc1	.	.	?	.	.	.
COc1ccc2nc(/N=C(\N)NC(=O)C(C)(C)C)nc(C)c2c1	.	.	.	30.3	.	41.5
O=C(COC(=O)c1ccc(Br)o1)Nc1ccc(Br)cc1	/	.	.	/	/	/
O=C(COc1ccc2oc(-c3ccccc3)cc(=O)c2c1)NCc1ccco1	.	.	.	25	.	.
COc1ccc(Cn2nnc(C(=O)Nc3ccc4c(c3)OCCO4)c2N)cc1Br	.	.	.	17	/	.
O=C(C1=C[C@@H](c2csc3ccccc23)C[C@@H](OCc2ccc(CO)cc2)O1)N1CCOCC1	.	.	.	10.8	.	.
C=CCc1cccc2cc(C(=O)NC3CCCCC3)c(=O)oc12	.	.	.	.	.	87.9
CC1SCC(=O)N(CC(=O)Nc2ccc3c(c2)OCCO3)C1=O (stereo unspecified)	.	.	.	32.8	.	.
Clc1ccc(-c2csc(Nc3ccccc3)[n+]2Cc2ccco2)c(Cl)c1	.	.	.	48	.	110
CCN(Cc1ccccc1)S(=O)(=O)c1ccc(F)c(C(=O)Nc2cc(C(F)(F)F)ccc2Cl)c1	/	/	.	/	/	/
COc1ccc(/C=N/Nc2nc(C(=O)O)cs2)cc1	.	.	?	24.9	.	33.9
c1ccc(-c2nnc(CN3CCCCC3)o2)cc1	.	/	.	41	.	75
O=C(Nc1ccccc1Cl)c1cc2ccccc2o/c1=N\O	.	.	.	40.9	.	123.4
Cc1ccc(NC(c2nnc(-c3ccccc3)o2)c2ccccc2F)c(Cl)c1 (stereo unspecified)	/	/	.	/	/	/
O=C(NCCc1nc2ccccc2[nH]1)c1ccc([N+](=O)[O-])cc1	.	.	.	.	.	.
CN(C)c1nc2ccc(OCCN3CCCCC3)cc2s1	.	.	.	42	.	.
Cc1ccc(C)c(N2CCN(S(=O)(=O)c3ccc(-c4cc(C(F)(F)F)on4)s3)CC2)c1	/	/	.	/	/	/
S=C(Nc1ccc2[nH]ccc2c1)NC1CCCCC1	.	.	.	37	.	65
Cc1ccc(N=Nc2[nH]c3ccccc3c2O)cc1	.	.	.	68	.	152
CC1CCN(C(=S)NC(=O)c2ccccc2)CC1	.	.	.	.	.	.
CCOc1ccccc1NC(=O)CC1C(=O)NCCN1C(=O)c1ccc(F)cc1 (stereo unspecified)	/	/	.	/	/	/

Source: PubChem BioAssay (National Center for Advancing Translational Sciences (NCATS))
